Screening results from PubChem.
Tau fluor cs = counter-screen for tau fibril formation inhibitors | tau K18 P301L Alexa594 fluorescence, heparin fibrillization | Potency, µM (highest dose often 57.7 µM), for inactives: top-dose activity change, negative = decrease | 280,000 tested, 0.93% active; further: potency means the concentration at half of the fitted maximal effect; nearly all actives have a fitted effect of over 55% in size
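Human K18 P301L tau (15 uM unlabeled plus 0.24 uM Alexa 594-labeled, final) in 100 mM sodium acetate pH 7 was mixed with compound and 20 uM heparin and incubated 6 hr at 37 C.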
FBPA coupling cs = counter-screen for Giardia aldolase inhibitors: coupling enzyme system; 290,000 tested, 0.67% active; coupling enzyme system counterscreen, AmpLite Red fluorescence; activity change, negative = inhibition, % at 58.2 µM, hits read low; in the data active means activity change below about -30%
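Counterscreen of the coupled detection system alone, without aldolase: glyceraldehyde-3-phosphate coupling enzymes plus AmpLite Red readout. Compounds at 57.5 uM final, 10 min RT preincubation, 20 min RT reaction, fluorescence 525/598 nm.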
Tau ThT inhib = blocks human tau fibril formation measured by thioflavin T; 270,000 tested, 2.1% active; P10636; recombinant tau K18 P301L (four-repeat tau fragment), heparin-induced fibrillization, ThT fluorescence; AID 1460; Potency, µM (doses to about 57.4 µM), for inactives: at the highest dose activity, negative = inhibition, usual class: inhibitors; further: potency means the concentration at half of the fitted maximal effect; nearly all actives have a fitted effect of over 55% in size
Target sequence (P10636 561-689 P618L limits assumed): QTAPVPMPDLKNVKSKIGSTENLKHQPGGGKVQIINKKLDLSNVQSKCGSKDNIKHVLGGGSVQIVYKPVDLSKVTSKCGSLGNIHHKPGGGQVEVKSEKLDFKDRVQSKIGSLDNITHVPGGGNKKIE
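In this qHTS, human K18 P301L tau is incubated with compound and heparin for 6 hr at 37 C, and Thioflavin T fluorescence then reports fibril load.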
Tau fibril FP = tau fibrillization inhibition (FP). K18 P301L tau heparin fibrillization, Alexa594 FP, 6 h. 280,000 tested, 0.39% active. P10636. Potency, µM (doses to about 57.7 µM), without a hit: at the top dose activity, negative = inhibition, most hits filed as inhibitors; further: potency means the concentration at half of the fitted maximal effect; nearly all actives have a fitted effect of over 55% in size
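Steps: dispense K18 P301L tau (15 uM plus 0.24 uM Alexa 594 tracer, final) in pH 7 sodium acetate; add compound; add heparin (20 uM final); incubate 6 hr, 37 C; add ThT (30 uM final); after 1 hr ambient, read FP.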
* = called active by the depositor; ! = not confirmed by another sample; [ ] = remark or other dose. In the library only some 2.7% were active in any assay of this set; here they are far more common. Unless noted, the call rests on the fitted dose curve; in most records, active means well fitted curve in the direction sought with a large enough effect; inconclusive means small, poorly fitted or top-dose-only effect, or another doubt; inactive means no such curve, though single readings can be large; an effect the other way counts as inactive or inconclusive. On the % scale 0 is the no-effect control and ±100 the full control effect.

COC(=O)c1c(N)n(-c2ccc(NC(C)=O)cc2)c2nc3ccccc3nc12 was read as Tau fluor cs -8%, FBPA coupling cs -30*, Tau ThT inhib inconclusive and Tau fibril FP 12%.
`CC1=C(C#N)C(NC(=O)c2ccccc2)(C(F)(F)F)C(=O)N1` (stereo not drawn) gave Tau fluor cs -11%, Tau ThT inhib -10% and Tau fibril FP 3%.
Screening CCCc1cc(=O)[nH]c(Nc2cc(C)cc(C)c2)n1 returned Tau fluor cs inconclusive, Tau ThT inhib -15% and Tau fibril FP -13%.
`Nc1[nH]n2c(=O)cc(-c3ccccc3)nc2c1N=Nc1ccccc1` gave Tau fluor cs inconclusive, FBPA coupling cs 0, Tau ThT inhib 5µM* and Tau fibril FP 16%.
For CCN(CC)c1ccc(/C=C2\C(=O)c3ccc(C(=O)O)cc3C2=O)cc1 the results were Tau fluor cs -7%, FBPA coupling cs 0, Tau ThT inhib 2µM* and Tau fibril FP inconclusive.
`CC(NCCC1(Cc2ccccc2Cl)CCOC(C)(C)C1)c1cccs1` (stereo not drawn) gave Tau fluor cs -11%, FBPA coupling cs 1, Tau ThT inhib -14% and Tau fibril FP 11%.
`CC(C)=CCc1c(O)cc2oc3c(CC=C(C)C)c(O)c(O)c(CC=C(C)C)c3c(=O)c2c1O` gave Tau fluor cs 14µM*[quencher], FBPA coupling cs -10, Tau ThT inhib inconclusive and Tau fibril FP -5%.
`Cc1nn(-c2ccccc2)c2c1C(c1ccccc1)C(C#N)=C(N)O2` (stereo not drawn) gave Tau fluor cs -18%, FBPA coupling cs 2, Tau ThT inhib inconclusive and Tau fibril FP 5%.
Screening C=C(C)COc1ccc(-c2[nH]ncc2Oc2cccc(OC)c2)c(O)c1 returned Tau fluor cs 8.9µM*[quencher], FBPA coupling cs -10, Tau ThT inhib -15% and Tau fibril FP inconclusive.
O=C(c1ccccc1F)N(Cc1cccnc1)Cc1cc2cc3c(cc2[nH]c1=O)OCCO3 was read as Tau fluor cs -1%, FBPA coupling cs -2, Tau ThT inhib -2% and Tau fibril FP 0%.
Cc1[nH][nH]c(=O)c1C(c1c(C)[nH][nH]c1=O)c1cn(Cc2ccc(F)cc2)c2ccccc12 was read as Tau fluor cs -25%, FBPA coupling cs -47*, Tau ThT inhib 8.9µM* and Tau fibril FP inconclusive.
For CCN(CC)C(=O)CSc1nnc2sc3ccccc3n12 the results were Tau fluor cs 6%, FBPA coupling cs 0, Tau ThT inhib 2% and Tau fibril FP 2%.
`Cc1ccc(-c2nc3ccccc3n2C)o1` gave Tau fluor cs -3%, FBPA coupling cs 1, Tau ThT inhib inconclusive and Tau fibril FP 3%.
COc1ccc(/C=N/NC(=S)Nc2ccccc2[N+](=O)[O-])cc1O was read as Tau fluor cs 16µM*[quencher], FBPA coupling cs -1, Tau ThT inhib 4.5µM* and Tau fibril FP -5%.
For CCN1C(C)=C(C(=O)OC(C)C)C(c2ccccc2Cl)C(C(=O)O)=C1C(=O)O (stereo not drawn) the results were FBPA coupling cs 0.
`CC(=O)OCC1=C[C@H]2[C@@H]3C(C)(C)[C@]3(OC(C)=O)C[C@@H](C)[C@]2(O)[C@@H]2C=C(C)C(=O)[C@@]2(O)C1` gave FBPA coupling cs -6.
For C=CCn1cc(/C=N/Nc2nc3ccccc3[nH]2)c2ccccc21 the results were Tau fluor cs 11µM*[quencher], FBPA coupling cs -9, Tau ThT inhib 7.9µM* and Tau fibril FP 1%.
O=C(NCc1ccccc1Cl)C1CCN(S(=O)(=O)Cc2ccccc2)CC1 was read as Tau fluor cs -11%, Tau ThT inhib 3% and Tau fibril FP -9%.
`CCOc1ccccc1NC(=O)c1c(NCc2ccc(OC)c(OC)c2OC)sc2c1CCC(C)C2` (stereo not drawn) gave Tau fluor cs -23%, Tau ThT inhib inconclusive and Tau fibril FP -2%.
CCCOc1ccc(/C=C/C(=O)Nc2sc(C)c(C)c2C(=O)OCC)cc1OC was read as Tau fluor cs -20%, Tau ThT inhib 28µM* and Tau fibril FP inconclusive.
For CCOCCCNC(=S)NCCNc1nc2c(C)cccc2cc1C#N the results were Tau fluor cs -8%, FBPA coupling cs -20, Tau ThT inhib -6% and Tau fibril FP -2%.
`CC(C)C(=O)NC(c1cccs1)c1cc([N+](=O)[O-])c2cccnc2c1O` (stereo not drawn) gave Tau fluor cs -22%, FBPA coupling cs -22, Tau ThT inhib 14µM* and Tau fibril FP -7%.
Cc1ccc(SCc2[nH]nc3c2C(c2ccco2)C(C#N)=C(N)O3)cc1 (stereo not drawn) was read as Tau fluor cs inconclusive, FBPA coupling cs 1, Tau ThT inhib 20µM* and Tau fibril FP inconclusive.
For O=C(CC(=O)N/N=C/c1ccc(Cl)cc1Cl)NCc1ccccc1 the results were Tau fluor cs 4%, FBPA coupling cs -14, Tau ThT inhib 2% and Tau fibril FP -8%.
Screening CCC(C)C(=O)Nc1nc(C)c(-c2csc(Nc3ccc(Cl)cc3)n2)s1 (stereo not drawn) returned Tau fluor cs 14µM*[quencher], FBPA coupling cs -1, Tau ThT inhib inconclusive and Tau fibril FP 15%.
Screening CC(C)(C)c1ccc(-c2csc(NNC3=NCCCCC3)n2)cc1 returned Tau fluor cs inconclusive, FBPA coupling cs -1, Tau ThT inhib 16µM* and Tau fibril FP inconclusive.
For O=C1NC(c2ccccc2)=C(c2ccc3ccccc3n2)C(c2ccncc2)N1 (stereo not drawn) the results were Tau fluor cs inconclusive, FBPA coupling cs -1, Tau ThT inhib 11µM* and Tau fibril FP -16%.
N=C1/C(=C\c2ccc(OCc3ccccc3)cc2)C(=O)N=C2SC(N3CCCC3)=NN12 was read as Tau fluor cs inconclusive, FBPA coupling cs 2, Tau ThT inhib 4µM* and Tau fibril FP -8%.
`Cc1ccc(NC2=C(N3CCCCC3)C(=O)c3ccccc3C2=O)cc1` gave Tau fluor cs -25%, FBPA coupling cs -45*, Tau ThT inhib -15% and Tau fibril FP -5%.
Screening CCC1CN(C(=O)N2CCC(C(=O)N3CCN(c4cc(C)ccc4C)CC3)CC2)c2ccccc2O1 (stereo not drawn) returned Tau fluor cs inconclusive, Tau ThT inhib -9% and Tau fibril FP 15%.
Screening COc1ccc(NCc2cc3ccccc3[nH]c2=O)cc1 returned Tau fluor cs -14%, FBPA coupling cs -17, Tau ThT inhib inconclusive and Tau fibril FP -2%.
`Cc1ccc(CN(Cc2ccco2)C(=O)c2ccccc2Br)o1` gave Tau fluor cs inconclusive, Tau ThT inhib inconclusive and Tau fibril FP -9%.
CCC[C@H]1C[C@H](C(=O)N[C@H]([C@@H]2O[C@H](SC)[C@@H](O)[C@H](O)[C@@H]2O)[C@H](C)O)N(C)C1 was read as FBPA coupling cs 1.
`COc1ccccc1NS(=O)(=O)c1cc(NC(=O)Nc2cccc(C)c2)ccc1N1CCCCC1` gave Tau fluor cs inconclusive, FBPA coupling cs 1, Tau ThT inhib inconclusive and Tau fibril FP 28µM*.
Screening CCC(=O)OCCNc1cc(Sc2nc3ccccc3[nH]2)c2nonc2c1[N+](=O)[O-] returned Tau fluor cs inconclusive, FBPA coupling cs -2, Tau ThT inhib 8.9µM* and Tau fibril FP inconclusive.
